# Reference: PubChem BioAssay AID425 (Sanford-Burnham Center for Chemical Genomics, 2006)
# About 190 (0.17%) of roughly 110,000 compounds were called active. The sample as a whole holds a higher share of actives than the screen did. Potency and affinity values are given separately. A number with no mark means an inactive call. Cut-off read from the data, not from the text of the source: active = inhibition above about 50%; inactive = the rest.
# Molecular target: Dual specificity protein phosphatase 6 (Rattus norvegicus) (UniProt Q64346)
# Sequence (Q64346 whole entry, looked up): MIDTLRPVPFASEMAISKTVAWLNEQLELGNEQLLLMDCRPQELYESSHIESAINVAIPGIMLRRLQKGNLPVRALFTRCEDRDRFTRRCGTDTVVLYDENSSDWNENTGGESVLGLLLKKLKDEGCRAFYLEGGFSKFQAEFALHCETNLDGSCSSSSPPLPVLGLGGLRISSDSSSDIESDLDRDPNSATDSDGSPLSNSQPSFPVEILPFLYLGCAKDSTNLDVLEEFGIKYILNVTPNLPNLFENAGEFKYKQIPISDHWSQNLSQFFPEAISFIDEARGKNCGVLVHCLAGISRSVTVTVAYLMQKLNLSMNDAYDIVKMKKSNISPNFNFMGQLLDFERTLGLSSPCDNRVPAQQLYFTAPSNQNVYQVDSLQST
# Experiment: MKP-3 phosphatase inhibitors, primary screen, biochemical, rat enzyme, in vitro (AID 425);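 note: plate controls were vehicle for no effect and reference inhibitor for full effect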
# Conditions: recombinant MKP-3 phosphatase activity, fluorescence; at 20 µM; stronger effect = higher value
row,SMILES,inhibition
1,COc1cc(/C=N/Nc2nncc(=O)[nH]2)ccc1O,-0.1%
2,COc1cc(/C=C2\SC(=S)N(c3ccc(C)cc3C)C2=O)cc(Br)c1O,-2.7%
3,C=CCN1C(=O)/C(=C\c2ccc(I)o2)C(=O)NC1=S,4.5%
4,CC1CCN(CCCNC(=O)c2cn(C)c3ccc(S(=O)(=O)N4CCCC4)cc3c2=O)CC1,-3%
5,Cc1cccc(C=Nc2ccc(-c3nc4ccc(C)cc4s3)cc2)c1,-2.3%
6,Cc1ccc(C)n1-c1ccc(OCC(=O)O)cc1,25.7%
7,Oc1ccc(N=Nc2ccc(Cl)cc2)c2cccnc12,2.7%
8,CCc1ccccc1OCCN(CC)CC,1.4%
9,O=C(NC(Cc1ccccc1)C(=O)N1CCN(c2ccccn2)CC1)c1ccco1 (configuration not stated),-1.1%
10,O=C1C=C(C(c2ccccc2)c2ccccc2)C(=O)c2ccccc21,6.7%
11,Cn1c(-c2ccccn2)nc2ccccc21,1.2%
12,O=C(O)CCCCCN1C(=O)/C(=C2/C(=O)N(CC(=O)O)c3ccccc32)SC1=S,1%
13,O=C(Cn1c(O)c(N=NC(=O)c2ccc([N+](=O)[O-])cc2)c2ccccc21)Nc1ccccc1,0.9%
14,Oc1c(Br)cc(Br)cc1C=Nc1ccc(Br)c2cccnc12,52.9% (active)
15,COc1cc2c(C#N)c(N3CCCCC3)nc(N)c2c(N)n1,8%
16,O=C(COc1ccc(=O)n(-c2ccccc2)n1)Nc1ccccc1,1.2%
17,Cc1ccccc1N(CC(=O)N1CCc2ccccc2C1)S(C)(=O)=O,2.4%
18,Cc1nonc1NC(=O)Nc1cccnc1,-4.7%
19,O=C(CCCC(=O)OCC(F)(F)C(F)F)Nc1ccc(F)cc1F,-2.5%

row,SMILES,inhibition
1,CCOc1ccc(-n2c(SCC(N)=O)nc3c([nH]c4ccccc43)c2=O)cc1,-3.1%
2,O=[N+]([O-])c1ccc(C=Nc2ccc(Oc3ccccc3)cc2)s1,0.3%
3,COC(=O)c1c(-c2ccccc2)csc1NC(=O)CCCC(=O)O,3.6%
4,CCC1=NN2C(=N)/C(=C/c3ccc(OC)c(OC)c3)C(=O)N=C2S1,-3.5%
5,C=CCc1cccc2cc(C(=O)NCc3ccccc3)c(=O)oc12,6.2%
6,CCn1c(N)nc2c1c(=O)n(C)c(=O)n2C,-1.5%
7,O=c1[nH]c(=S)n(-c2ccccc2F)c(O)c1C=C1C=CC=N1,60.5% (active)
8,Cc1cccc(C=Nc2ccc(O)cc2)c1,118% (active)
9,Oc1ccc(C=Nc2ccc(O)cc2)cc1,51% (active)
10,O=C1NC(=O)N(c2ccccc2)C(=O)/C1=C\c1cccn1-c1cccc([N+](=O)[O-])c1,4.5%
11,Oc1ccccc1/C=N/Nc1cc(N2CCCC2)nc(N2CCCC2)n1,119% (active)
12,CC(=O)Nc1ccc2c(c1)C1C=CCC1C(C(=O)O)N2 (configuration not stated),3%
13,Cc1ccc(-c2ccccc2)n1-c1ccc(O)c(C(=O)O)c1,42.1%
14,CCN1C(=O)NC(c2cccnc2)C(C(=O)OC)=C1C (configuration not stated),-5.5%
15,O=C1C(Nc2ccc(Cl)cc2)=C(N2CCOCC2)C(=O)c2ccccc21,2%
16,CC(=O)N1CCC(C(=O)Nc2ccccc2)(N(Cc2ccccc2)C(=O)c2cccnc2)CC1,-4.2%
17,N/C(=N\OC(=O)c1ccccc1I)c1cccnc1,-4%
18,O=C1C=CC(=O)c2c1c(-c1ccccc1)nn2-c1ccccc1,63.4% (active)
19,COc1ccc(OC)c(N2C(=O)NC(=O)C(=Cc3ccc(C)o3)C2=O)c1,3.8%

row,SMILES,inhibition
1,CCN(CC)c1ccc(/C=N/NC(=O)Cn2nnc(-c3ccccc3)n2)c(O)c1,0.8%
2,O=C1NC(=S)N/C1=C/c1ccc(-c2cc([N+](=O)[O-])ccc2Cl)o1,36.3%
3,Cc1ccc(S(=O)(=O)NCC(=O)N(CCc2ccccc2)CC(=O)NCc2ccco2)cc1,-4.7%
4,CS(=O)(=O)N(CC(=O)NCc1ccccn1)c1ccc2c(c1)OCCO2,-1.1%
5,COc1ccccc1-c1nc(C#N)c(N2CCC(Cc3ccccc3)CC2)o1,3.6%
6,O=C1NC(=O)/C(=C\c2cc3c(cc2[N+](=O)[O-])OCO3)S1,122% (active)
7,COc1cc(NC(=O)c2cc3nc(-c4ccccc4)cc(C)n3n2)c(OC)cc1Cl,10.6%
8,CCOc1ccccc1NC(=O)C1C2C=CC(O2)C1C(=O)O (configuration not stated),-14.3%
9,CN1CCN(/N=C/c2ccc([N+](=O)[O-])s2)CC1,2.9%
10,CCOC(=O)c1c2c(n(C)c1CNC(C)C)C(=O)C(=O)c1ccc(Br)cc1-2,117% (active)
11,COc1ccc(S(=O)(=O)/N=C2\C=C(Br)C(=O)c3ccccc32)cc1,97.9% (active)
12,O=C(O/N=C1/CCCc2c1sc1nc3n(c(=O)c21)CCCCC3)c1ccc([N+](=O)[O-])cc1,-4.1%
13,CCOc1cc(C=C2C(=O)c3ccccc3C2=O)ccc1OCc1ccc(Cl)cc1Cl,2%
14,CC(=O)NC1=C(Cl)C(=O)c2ccccc2C1=O,106% (active)
15,O=[N+]([O-])c1cccc(S(=O)(=O)/N=C(/Nc2ccccc2)c2ccccc2)c1,0.1%
16,COc1ccc(N(CC(=O)NCC2CCCO2)S(=O)(=O)c2c(C)noc2C)cc1 (configuration not stated),-8.1%
17,CCOc1ccc(NC(=O)CSc2nc3ccc(OC)cc3[nH]2)cc1,-0.2%
18,O=C(O)C1Nc2c(C(=O)N3CCOCC3)cccc2C2C=CCC12 (configuration not stated),0.2%
19,O=C1CC(Nc2ccccc2)C(=O)N1Cc1ccccc1 (configuration not stated),1.4%
